Results as given in PubChem BioAssay AID1159580 (chemical genetic matrix, 2015).
The whole screen tested about 5,500 compounds, of which about 2,000 (36%) were called active. Inconclusive results (about 18%) are left out. No stated cut-off is given here; in the data, active means normalized growth mostly below about 0.91 (no sharp cut-off); inconclusive means no clear call, values can overlap the other calls; inactive means mostly above about 0.92. Some of the results follow.

Assay: chemical genetic growth profiling, strain panel (AID 1159580);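 further: tested at 20 µM; growth read once vehicle control cultures reached saturation at 30 °C; 1 = growth at the plate median or of vehicle wells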
Conditions: S. cerevisiae deletion strains, growth OD
[1] = locus YDR150W, strain NUM1, stronger effect = lower value
[2] = locus YGR078C, strain PAC10, stronger effect = lower value
[3] = locus YNL153C, strain GIM3, stronger effect = lower value
[4] = locus YNL322C, strain KRE1, stronger effect = lower value
[5] = locus YPL055C, strain LGE1, stronger effect = lower value
[6] = locus YPL241C, strain CIN2, stronger effect = lower value
[7] = locus YHR030C, strain SLT2, stronger effect = lower value

Measured: normalized growth

c1ccc2c(N3CCNCC3)cccc2c1
inactive: locus YAL040C, strain CLN3, stronger effect = lower value 1.03 | locus YCL061C, strain MRC1 (second series), stronger effect = lower value 1 | [1] 0.994 | locus YDR363W, strain ESC2, stronger effect = lower value 0.999 | locus YER002W, strain NOP16, stronger effect = lower value 1.01 | [2] 0.993 | locus YGR229C, strain SMI1, stronger effect = lower value 1.02 | locus YMR307W, strain GAS1, stronger effect = lower value 0.99 | [3] 0.991 | locus YNL175C, strain NOP13, stronger effect = lower value 1.01 | locus YNL197C, strain WHI3, stronger effect = lower value 0.997 | locus YNL224C, strain SQS1, stronger effect = lower value 1.01 | [4] 1.01 | locus YOR083W, strain WHI5 (second series), stronger effect = lower value 1 | [5] 1.02 | [6] 1

COc1ccccc1N1CCN(Cc2ccc(F)cc2)CC1
inactive: locus YAL013W, strain DEP1, stronger effect = lower value 1.02 | locus YBR229C, strain ROT2, stronger effect = lower value 0.993 | locus YCL061C, strain MRC1, stronger effect = lower value 1 | locus YDL101C, strain DUN1, stronger effect = lower value 0.992 | [1] 1.02 | locus YEL061C, strain CIN8, stronger effect = lower value 1.01 | [2] 1.01 | [7] 1.06 | locus YHR087W, strain rtc3, stronger effect = lower value 1.01 | locus YJL187C, strain SWE1, stronger effect = lower value 1.02 | locus YJR043C, strain POL32, stronger effect = lower value 1.01 | locus YJR075W, strain HOC1, stronger effect = lower value 0.983 | locus YKL190W, strain CNB1, stronger effect = lower value 1.02 | locus YLR039C, strain RIC1, stronger effect = lower value 0.987 | locus YLR058C, strain SHM2 (second series), stronger effect = lower value 1.02 | locus YLR085C, strain ARP6, stronger effect = lower value 1.04 | locus YLR262C, strain YPT6, stronger effect = lower value 1.01 | locus YML094W, strain GIM5, stronger effect = lower value 1 | locus YMR219W, strain ESC1, stronger effect = lower value 1.01 | locus YMR263W, strain SAP30, stronger effect = lower value 1.01 | locus YNL128W, strain TEP1, stronger effect = lower value 1.02 | [3] 0.997 | locus YNL298W, strain CLA4 (second series), stronger effect = lower value 1.05 | [4] 1 | locus YNR030W, strain Alg12, stronger effect = lower value 1.04 | [5] 1 | [6] 0.998 | locus YPR135W, strain CTF4, stronger effect = lower value 1

CN1CC(=O)N2[C@H](c3ccc4c(c3)OCO4)c3[nH]c4ccccc4c3C[C@@H]2C1=O
inactive: [7] 0.966 | locus YHR079C, strain IRE1, stronger effect = lower value 0.947 | locus YJL095W, strain BCK1, stronger effect = lower value 0.964 | locus YJR066W, strain TOR1, stronger effect = lower value 0.913 | locus YLR113W, strain HOG1, stronger effect = lower value 0.968 | locus YNL183C, strain NPR1, stronger effect = lower value 0.918 | locus YOR231W, strain MKK1, stronger effect = lower value 0.975 | locus YPL256C, strain CLN2, stronger effect = lower value 0.946
